What all share (conditions): concentration: 1 μM,replicates: in singlicate; n = 1
The subject of experiment [1] is STK36.
Experiment [2] relates to STK39.
The test system of experiment [3] is SYK.
Experiment [4] relates to SgK110.
Experiment [5] deals with T1, TAK1.
T1 construct: gene MAP3K7

Experiment [6] has as its system TAOK1.
The subject of experiment [7] is TAOK2.
Experiment [8] concerns TAOK3.
The subject of experiment [9] is TBK1.
The test system of experiment [10] is TEC.
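Further: KINOMEscan kinase panel screen.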

Take `COc1ccc(C[C@@H](CN)NC(=O)c2cc(Br)c(-c3ccnc4[nH]ccc34)s2)cc1.Cl.Cl` [GSK1389063]: the “%Inh” value in [1] is on record as 0%; in experiment [2] it was 16%; in experiment [3] it was 39%; in experiment [4], 85%; in experiment [5], 75%; in [6] it was 87%. For the same compound, the “%Inh” value was 27% in experiment [7], 60% in experiment [8], 1% in experiment [9] and 0% in experiment [10].
As to `CCN(CC)CCCCNc1ncc2cc(-c3c(Cl)cccc3Cl)c(NC(=O)NC(C)(C)C)nc2n1`, the “%Inh” value in [1] is 77%; in experiment [2] it was 0%; in [3], 11%; in experiment [4], 25%; in experiment [5], 57%; in experiment [6] it was 99.2%. Also, the “%Inh” value in [7] was 99.5%; in experiment [8], 99.5%; in experiment [9] it was 0%; in experiment [10] it was 0%.
Turning to `Cc1occc1-c1nc(N)c(OC[C@@H](N)Cc2c[nH]c3ccccc23)cc1-c1cc2c(C)n[nH]c2cn1` [GSK1660450], the “%Inh” value in [1] stood at 67%; in experiment [2], 4%; in experiment [3], 0%; in [4], 0%; in experiment [5], 97.2%; in experiment [6] it was 99.6%. Further, the “%Inh” value in experiment [7] is on record as 89%; in experiment [8], 99.6%; in experiment [9], 6%; in experiment [10] it was 0%.
For the compound `Cl.Cl.NC[C@H](CC1CCCCC1)NC(=O)c1cc(Br)c(-c2ccnc3[nH]ccc23)s1` [GSK1581427], the “%Inh” value in experiment [1] came out at 0%; in [2], 6%; in experiment [3], 19%; in [4], 82%; in experiment [5] it was 0%; in experiment [6] it was 42%. In addition, the “%Inh” value in experiment [7] is recorded as 0%; in experiment [8], 4%; in experiment [9], 1%; in experiment [10], 0%.
On to `Cl.Cl.Nc1nc(-c2ccc3c(N)n[nH]c3c2)cc(N2CCCC(NC(=O)c3ccccc3)C2)n1` (stereo not drawn) [GSK2286775], for which the “%Inh” value in experiment [1], in [2], in experiment [3], in [4], in [5] and in experiment [6] was 0% in each case. Besides, the “%Inh” value in [7] is listed as 0%; in experiment [8] it was 0%; in [9], 76%; in experiment [10] it was 6%.
For the compound `O=C(NCCNc1ccnc(NCc2ccc(F)cc2)n1)c1cc2ccccc2s1` [GSK1379944], the “%Inh” value in experiment [1] amounted to 2%; in experiment [2], 1%; in experiment [3], 14%; in experiment [4] it was 17%; in experiment [5], 0%; in experiment [6] it was 0%. The “%Inh” value in experiment [7] is 14%; in [8], 0%; in [9], 19%; in experiment [10], 21%.
Turning to `CC(C)N1C(=O)Cc2cc(Nc3ncc(C(F)(F)F)c(NCc4cccc(S(C)(=O)=O)c4)n3)ccc21`, the “%Inh” value stood at 0% in [1]; 33% in experiment [2]; 87% in [3]; 0% in experiment [4]; 70% in experiment [5]; 0% in experiment [6]. Also, the “%Inh” value is given as 0% in experiment [7], 0% in experiment [8], 86% in experiment [9] and 10% in experiment [10].
With `O=C(NCCCN1CCOC1=O)c1cnc(NCc2cc(Cl)ccc2Cl)nc1NC1CCCC1`, the “%Inh” value in [1] stood at 10%; in experiment [2], 0%; in experiment [3] it was 15%; in [4], 0%; in experiment [5], 0%; in [6], 0%. The “%Inh” value in experiment [7] was 10%; in [8], 0%; in experiment [9], 24%; in experiment [10], 18%.
`Nc1nc(Nc2ccccc2)cc(-c2ccc3c(N)n[nH]c3c2)n1` [GSK2225749]: the “%Inh” value in experiment [1] was 24%; in [2], 0%; in [3], 0%; in [4], 0%; in experiment [5], 36%; in experiment [6] it was 32%. Besides, the “%Inh” value in experiment [7] worked out at 2%; in experiment [8], 23%; in experiment [9] it was 28%; in [10], 0%.
On to `CNC(=O)c1ccccc1Sc1ccc2c(/C=C/c3ccccn3)n[nH]c2c1`, for which the “%Inh” value was found to be 24% in experiment [1]; 0% in experiment [2]; 5% in experiment [3]; 0% in experiment [4]; 15% in [5]; 0% in experiment [6]. For the same compound, the “%Inh” value in experiment [7] is given as 0%; in [8] it was 0%; in [9], 36%; in experiment [10], 0%.
Take `CN(C)CCOc1ccc(-c2cc(-c3c[nH]nc3-c3ccccn3)ccn2)cc1` [GW835314]: the “%Inh” value worked out at 47% in [1]; 0% in experiment [2]; 26% in experiment [3]; 0% in [4]; 26% in experiment [5]; 23% in experiment [6]. For the same compound, the “%Inh” value in experiment [7] is 0%; in experiment [8], 0%; in [9], 18%; in experiment [10], 13%.
As for `C[C@@H](Oc1cc(-c2cnn(C3CCNCC3)c2)cnc1N)c1c(Cl)ccc(F)c1Cl`, the “%Inh” value in experiment [1] is on record as 0%; in [2], 0%; in experiment [3], 8%; in experiment [4], 83%; in experiment [5], 33%; in [6] it was 31%. Further, the “%Inh” value in experiment [7] was found to be 48%; in experiment [8], 36%; in [9], 65%; in [10], 2%.
Take `Cc1cc(C(=O)Nc2ccc(Oc3ccc4nc(NC(=O)C5CC5)cn4n3)cc2)nn1-c1ccccc1`: the “%Inh” value is on record as 0% in experiment [1]; 7% in experiment [2]; 22% in [3]; 0% in [4]; 0% in experiment [5]; 0% in experiment [6]. In addition, the “%Inh” value in experiment [7] was determined as 1%; in [8], 0%; in experiment [9] it was 57%; in experiment [10], 37%.
As for `CN(C)CC(O)COc1ccc(Nc2nccc(-c3cnn4nc(N5CCOCC5)ccc34)n2)cc1` (stereo not drawn) [GW767488], the “%Inh” value in experiment [1] is given as 56%; in experiment [2], 79%; in [3] it was 4%; in [4], 0%; in experiment [5], 63%; in experiment [6] it was 59%. The “%Inh” value in experiment [7] worked out at 34%; in [8], 37%; in [9], 58%; in experiment [10], 7%.
Consider `Cc1cc2cn[nH]c2cc1-c1cccc2c(N)c(C(N)=O)nnc12`, for which the “%Inh” value in experiment [1] is given as 0%; in experiment [2], 47%; in experiment [3] it was 20%; in experiment [4] it was 0%; in [5], 69%; in experiment [6], 83%. The “%Inh” value in experiment [7] is 37%; in experiment [8] it was 39%; in [9], 47%; in experiment [10] it was 94.9%.
Take `Cl.Cl.NC[C@H](Cc1ccc(C(F)(F)F)cc1)NC(=O)c1cc(Br)c(-c2ccnc3[nH]ccc23)s1` [GSK1487252]: the “%Inh” value in [1] turned out to be 0%; in [2] it was 7%; in experiment [3] it was 10%; in experiment [4], 75%; in experiment [5], 11%; in experiment [6] it was 2%. Also, the “%Inh” value in [7] came to 0%; in experiment [8] it was 0%; in experiment [9] it was 4%; in [10], 8%.
Turning to `NC(=O)c1cc(-c2ccccc2)cc2c(C3CCNCC3)c[nH]c12` [GSK301362], the “%Inh” value in experiment [1] was found to be 3%; in experiment [2], 15%; in experiment [3], 34%; in experiment [4] it was 0%; in [5], 0%; in [6] it was 95.8%. The “%Inh” value was 28% in experiment [7], 90% in [8], 12% in [9] and 24% in experiment [10].
With `C[C@@H]1CCN(C(=O)CC#N)C[C@@H]1N(C)c1ncnc2[nH]ccc12`, the “%Inh” value turned out to be 0% in experiment [1]; 0% in experiment [2]; 50% in experiment [4]; 0% in experiment [6]; 0% in [7]; 0% in experiment [8]. Also, the “%Inh” value in [9] came to 10%; in experiment [10], 39%.
Consider `C[C@H]1Oc2cc(cnc2N)-c2c(nn(C)c2C#N)CN(C)C(=O)c2ccc(F)cc21`, for which the “%Inh” value turned out to be 12% in experiment [1]; 0% in [2]; 38% in [3]; 21% in experiment [4]; 0% in experiment [5]; 0% in experiment [6]. Besides, the “%Inh” value in experiment [7] was 13%; in [8] it was 0%; in experiment [9] it was 33%; in experiment [10], 0%.
On to `Cl.Oc1cc(-c2nc(-c3ccccc3)[nH]c2-c2ccncc2)ccc1Cl` [SB-386023], for which the “%Inh” value in [1] was found to be 53%; in experiment [2] it was 0%; in experiment [3], 0%; in experiment [4], 32%; in experiment [5] it was 9%; in [6] it was 11%. Besides, the “%Inh” value in experiment [7] was 29%; in [8], 5%; in experiment [9], 10%; in experiment [10], 1%.
Take `C=CC(=O)Nc1cc2c(Nc3ccc(F)c(Cl)c3)ncnc2cc1OCCCN1CCOCC1` [GW781483]: the “%Inh” value in [2] amounted to 22%; in experiment [3], 6%; in experiment [4], 0%; in experiment [5], 20%; in experiment [6], 0%; in [7], 0%. The entries for the “%Inh” value in experiment [8], in [9] and in [10] were 0%, 0% and 39%, respectively.
Take `CC(C)Nc1cc(-c2ccc3c(N)n[nH]c3c2)nc(N)n1` [GSK2221681]: the “%Inh” value in experiment [1] stood at 0%; in experiment [2], 3%; in experiment [3], 3%; in experiment [4] it was 0%; in experiment [5] it was 2%; in experiment [6] it was 4%. Also, the “%Inh” value in experiment [7] is on record as 0%; in experiment [8] it was 0%; in experiment [9] it was 35%; in experiment [10], 0%.
For the compound `CCN(CC)CCOc1ccc(Nc2ncc3cc(-c4c(Cl)cccc4Cl)c(=O)n(C)c3n2)cc1` [SB-601273], the “%Inh” value was 99.5% in [1]; 60% in experiment [2]; 89% in experiment [3]; 84% in experiment [4]; 65% in experiment [5]; 99.1% in experiment [6]. Besides, the “%Inh” value in experiment [7] stood at 99.4%; in [8], 99.9%; in experiment [9], 42%; in experiment [10] it was 89%.
`CCn1c(-c2nonc2N)nc2c(C#CC(C)(C)O)nc(OCCN)cc21.Cl.Cl` [GSK902056]: the “%Inh” value is given as 0% in experiment [1]; 17% in experiment [2]; 0% in experiment [3]; 0% in experiment [4]; 0% in experiment [5]; 0% in experiment [6]. The “%Inh” value in [7] stood at 0%; in experiment [8], 0%; in [9], 0%; in [10] it was 1%.
Regarding `Cc1ccc(-n2nc(C(C)(C)C)cc2NC(=O)Nc2ccc(OCCN3CCOCC3)c3ccccc23)cc1` [GW839464], the “%Inh” value came to 0% in experiment [1]; 0% in [2]; 9% in experiment [3]; 22% in [4]; 76% in [5]; 0% in [6]. For the same compound, the “%Inh” value in experiment [7] was 1%; in [8], 0%; in experiment [9] it was 31%; in [10], 34%.
For the compound `Cc1ccc2c(-c3ccncc3)c(-c3ccc(F)cc3)nn2c1.Cl` [GW461484], the “%Inh” value in [1] came out at 53%; in [2], 21%; in experiment [3], 26%; in experiment [4] it was 0%; in experiment [5] it was 70%; in experiment [6], 0%. The “%Inh” value in experiment [7] is recorded as 0%; in experiment [8], 0%; in experiment [9] it was 21%; in [10], 0%.
For the compound `Cc1n[nH]c2ccc(-c3cc(OC[C@@H](N)Cc4ccccc4)cnc3-c3ccoc3)cc12.O=C(O)C(F)(F)F.O=C(O)C(F)(F)F` [GSK507358], the “%Inh” value in experiment [1] worked out at 0%; in experiment [2], 0%; in experiment [3], 0%; in experiment [4], 0%; in experiment [5], 97.9%; in experiment [6], 92.4%. The “%Inh” value in [7] was 5%; in experiment [8], 74%; in experiment [9], 18%; in [10], 0%.

The record behind these values is PMC5540273 (PLoS ONE, 2017).
